In PubChem BioAssay (Tox21):
Values without a mark were called inactive. Records with an inconclusive call do not appear. A call without a number means that no potency is given here. The source made the active and inactive calls. Unless noted, calls follow the shape of the dose curve; as a rule, active = well fitted curve in the direction sought with a large enough effect in the repeat runs; inconclusive = weak or mixed curves; inactive = no such curve, though single readings can be large; an effect the other way counts as inactive or inconclusive.

How the values were obtained:
[1] = qHTS assay to identify small molecule agonists of the hypoxia (HIF-1) signaling pathway - cell viability counter screen (AID 1224844; calls by dose curve; also: nearly all actives have a fitted effect of over 50% in size; also: potency is read from the fitted curve at half-maximal effect)
Method in brief: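 Viability counter screen: HRE-bla ME-180 cells plated 5 hrs before compound addition, treated 17 hrs at 37C and 5% CO2, then CellTiter-Glo added after the FRET reporter read; luminescence after 30 min.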

[2] = qHTS assay to identify small molecule agonists of H2AX (AID 1224845; active = well fitted activation curve with a large enough effect in the signal ratio in the repeat runs, not every such curve was filed as active; the % refers to the signal ratio; also: potency is read from the fitted curve at half-maximal effect)
Method in brief: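 Wild-type CHO-K1 cells plated overnight, then exposed 3 hr at 37C to compounds at 15 concentrations (0.76% DMSO). Lysed, then HTRF anti-pH2AX(S139)-cryptate/anti-H2AX-d2 detection after 24 hr at room temperature; emissions 665 and 620 nm.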

[3] = qHTS assay to identify small molecule agonists of the hypoxia (HIF-1) signaling pathway (AID 1224846; active = well fitted activation curve with a large enough effect in the signal ratio in the repeat runs, not every such curve was filed as active; the % refers to the signal ratio)
Method in brief: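 Agonist mode reporter screen. ME-180 cells stably expressing bla under HRE control received test compounds in DMSO for 17 hrs (37C, 5% CO2), and beta-lactamase activity was then detected with the CCF4-AM FRET substrate.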

[4] = qHTS assay to identify small molecule agonists of H2AX - cell viability counter screen (AID 1224847; calls by dose curve; also: nearly all actives have a fitted effect of over 30% in size; also: potency is read from the fitted curve at half-maximal effect)
Method in brief: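 CHO-K1 wt, 1000 cells/well, o/n 37C; cpds 15 conc, 3 h 37C, 0.76% DMSO; CellTiter-Glo, 30 min RT, luminescence.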

[5] = qHTS RealTime-Glo MT Cell Viability Assay in HepG2 cells - 24 hour (AID 1224867); also: nearly all actives have a fitted effect of over 50% in size; also: potency is read from the fitted curve at half-maximal effect
Method in brief: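 qHTS, HepG2, 600 cells/well, RealTime-Glo (NanoLuc + prosubstrate) added with cells; 5 h preincubation; DMSO compound addition; 37 C; luminescence at 0/8/16/24/32/40 h.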

[6] = qHTS RealTime-Glo MT Cell Viability Assay in HEK293 cells - 32 hour (AID 1224868); also: nearly all actives have a fitted effect of over 50% in size; also: potency is read from the fitted curve at half-maximal effect
Method in brief: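 Assay medium contained NanoLuc luciferase plus cell-permeant prosubstrate, added with HEK293 cells at 600 cells/well. After 5 h at 37 C/5% CO2 compounds were added; plates stayed at 37 C for 40 h with serial luminescence reads.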

[7] = A CellTox Green Cytotoxicity Assay to monitor cytotoxicity in HEK293 cells - 0 hour (AID 1224869); also: nearly all actives have a fitted effect of over 50% in size
Method in brief: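 Dead-cell fluorescence measured kinetically: asymmetric cyanine dye, HEK293, 600 cells/well, 5 h settle, 23 nL cpd/DMSO, 37 C, reads 0–40 h every 8 h.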

[8] = qHTS RealTime-Glo MT Cell Viability Assay in HepG2 cells - 40 hour (AID 1224870); also: nearly all actives have a fitted effect of over 50% in size; also: potency is read from the fitted curve at half-maximal effect
Method in brief: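 HepG2 cells mixed with RealTime-Glo MT reagents (NanoLuc plus cell-permeant prosubstrate) were seeded at 600 cells/well, incubated 5 h at 37 C/5% CO2, then pinned with compounds in DMSO; nonlytic luminescence tracked viability during 40 h treatment.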

[9] = qHTS assay to identify small molecule antagonists of the estrogen related receptor (ERR) signaling pathway from Tox21 library (AID 1224848); also: nearly all actives have a fitted effect of over 50% in size; also: potency is read from the fitted curve at half-maximal effect
Method in brief: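 First, 2,000 ERR cells per well were plated and held 6 h at 37 C/5% CO2. Next, compounds in DMSO were pinned in and left 18 h at 37 C. Finally, ONE-Glo was added and luminescence read after 30 min at room temperature.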

[10] = qHTS assay to identify small molecule agonists of the estrogen related receptor (ERR) signaling pathway from Tox21 library (AID 1224849; calls by dose curve; also: nearly all actives have a fitted effect of over 15% in size); settings: ERR reporter cell line, ONE-Glo luciferase, 18 h; at 92.4 µM (top of the series) unless noted
Method in brief: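 Quantitative HTS in agonist format: NTP ERR cell line, compounds transferred in DMSO after 6 h plating, 18 h incubation at 37 C, ONE-Glo luminescence endpoint.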

Structure (SMILES)	Potency [1]	Potency [2]	outcome [3]	Potency [4]	Potency [5]	Potency [6]	Potency [7]	Potency [8]	Potency [9]	activity change, positive = activation [10]
CN1CCC(N(Cc2ccccc2)c2ccccc2)CC1	inactive	inactive	inactive	inactive	inactive	inactive	inactive	inactive		
CCC(=O)c1ccccc1	inactive	inactive	inactive	inactive	inactive	inactive		inactive		
O=C(CCN1CC1)OCC(CO)(COC(=O)CCN1CC1)COC(=O)CCN1CC1	inactive	inactive	inactive	inactive	inactive	inactive		inactive		
Cc1cnc[nH]1	inactive	inactive	inactive	inactive	inactive	inactive	inactive	inactive		
CCCSP(=O)(OCC)Oc1ccc(Br)cc1Cl (stereo not drawn)	inactive	inactive	inactive	inactive	inactive	inactive		inactive		
CCN(Cc1ccc(Cl)nc1)/C(=C/[N+](=O)[O-])NC	inactive	inactive	inactive	inactive	inactive	inactive	inactive	inactive		
CNC(=O)O/N=C(\C)SC	inactive	inactive	inactive	inactive	inactive	inactive		inactive		
Clc1ccccc1N1CCNCC1	inactive	inactive	inactive	inactive	inactive	inactive		inactive		
CC(C)CC#N	inactive	inactive	inactive	inactive	inactive	inactive		inactive		
CCOC(=O)N(C)C(=O)CSP(=S)(OCC)OCC	inactive	inactive	inactive	inactive	inactive	inactive	inactive	inactive		
O=[N+]([O-])c1cccc2cccnc12	inactive	inactive	inactive	inactive	inactive	inactive	inactive	inactive		
CCN(CC)C(C)C(=O)c1ccccc1 (stereo not drawn)	inactive	inactive	inactive	inactive	inactive	inactive		inactive		
COP(N)(=S)Oc1ccccc1C(=O)OC(C)C (stereo not drawn)	inactive	inactive	inactive	inactive	inactive	inactive	inactive	inactive		
O=C(O)c1cccc(Cl)c1	inactive	inactive	inactive	inactive	inactive	inactive	inactive	inactive		
CC(C)NCC(O)c1ccc(N)c(C#N)c1 (stereo not drawn)	inactive	inactive	inactive	inactive	inactive	inactive	inactive	inactive		
CN/C(=N\[N+](=O)[O-])NCC1CCOC1 (stereo not drawn)	inactive	inactive	inactive	inactive	inactive	inactive	inactive	inactive		
N#CC(Cl)(Cl)Cl	inactive	inactive	inactive	inactive	inactive	inactive	inactive	inactive		
OCCSCSCCO	inactive	inactive	inactive	inactive	inactive	inactive	inactive	inactive		
CNC(=O)Oc1c(C(C)(C)C)cc(C)cc1C(C)(C)C	inactive	inactive	inactive	inactive	inactive	inactive		inactive		
Cc1nc(N)nc(N)n1	inactive	inactive	inactive	inactive	inactive	inactive		inactive		
CCOP(=S)(OCC)Oc1cc(-c2ccccc2)on1	inactive	inactive	inactive	inactive	inactive	inactive		inactive		
Fc1cc(Br)ccc1CBr	inactive	inactive	inactive	inactive	inactive	inactive	inactive	inactive		
O=P(O)(Oc1ccccc1)Oc1ccccc1	inactive	inactive	inactive	inactive	inactive	inactive	inactive	inactive		
O=C1CN2CCOC2(c2ccccc2Cl)c2cc(Cl)ccc2N1 (stereo not drawn)	inactive	inactive	inactive	inactive	inactive	inactive	inactive	inactive		
Nc1ccccc1Cl	inactive	inactive	inactive	inactive	inactive	inactive	inactive	inactive		

Structure (SMILES)	Potency [1]	Potency [2]	outcome [3]	Potency [4]	Potency [5]	Potency [6]	Potency [7]	Potency [8]	Potency [9]	activity change, positive = activation [10]
CCOP(=S)(OCC)Oc1nc(Cl)n(C(C)C)n1	inactive	inactive	inactive	inactive	inactive	inactive		inactive		
O=C(CCCN1CCC(n2c(=O)[nH]c3ccccc32)CC1)c1ccc(F)cc1	inactive	inactive	inactive	inactive	inactive		inactive	inactive		
O=C(O)C(Br)CBr (stereo not drawn)	inactive	inactive	inactive	inactive	inactive	inactive	inactive	inactive		
ClCC(Cl)(Cl)Cl	inactive	inactive	inactive	inactive	inactive	inactive	inactive	inactive		
C[N+](C)=CCl	inactive	inactive	inactive	inactive	inactive	inactive	inactive	inactive		
O=C(Cc1ccccc1)OCc1ccccc1	inactive	inactive		inactive	inactive	inactive	inactive	inactive		
CCCCOC(=O)c1ccccc1N	inactive	inactive	inactive		inactive	inactive	inactive	inactive		
N#CC(CCc1ccc(Cl)cc1)(Cn1cncn1)c1ccccc1 (stereo not drawn)	30.9 µM (active)	inactive		50.5 µM (active)	38.9 µM (active)	17.4 µM (active)	inactive	49 µM (active)	17.2 µM (active)	-69.7%
CCC/C(=N\OCC)C1=C(O)CC(CC(C)SCC)CC1=O (stereo not drawn)	inactive	inactive	inactive		inactive		inactive	inactive		
OC(Cn1cncn1)(c1ccc(F)cc1)c1ccccc1F (stereo not drawn)	inactive	inactive	inactive		inactive	inactive	inactive	inactive		
CSc1nc(N=[N+]=[N-])nc(NC(C)C)n1	inactive	inactive	inactive	inactive	inactive			inactive		
Clc1cccc(N2CCNCC2)c1	inactive	inactive		inactive	inactive	inactive	inactive	inactive		
O=S(=O)(O)C(F)(F)C(F)(F)C(F)(F)C(F)(F)C(F)(F)C(F)(F)F	inactive	inactive	inactive		inactive	inactive	inactive	inactive		
Nc1c(Br)cc([N+](=O)[O-])cc1[N+](=O)[O-]	inactive	inactive	inactive		inactive	inactive	inactive	inactive		-26.5%
CCOP(=S)(OCC)Oc1ncn(-c2ccccc2)n1	inactive	inactive	inactive		inactive		inactive	inactive		
CC(C)CC(N(C)C)C1(c2ccc(Cl)cc2)CCC1 (stereo not drawn)	inactive	inactive	inactive		inactive	inactive	inactive	inactive	inactive	1.9% [at 42.5 µM]
Nc1n[nH]c(N)n1	inactive	inactive	inactive	inactive	inactive			inactive		
COc1ccc(C(=O)N2CCCC2=O)cc1	inactive	inactive		inactive	inactive	inactive	inactive	inactive		
CC(C1CC1)C(O)(Cn1cncn1)c1ccc(Cl)cc1 (stereo not drawn)	inactive	inactive	inactive	inactive	inactive		inactive	inactive		
CC1(C(=O)Nc2ccc(O)c(Cl)c2Cl)CCCCC1	inactive	inactive	inactive		inactive		inactive	inactive	61.1 µM (active)	-35.4%
CCOC(=O)/C=C(C)/C=C/C[C@@H](C)CCCC(C)C	inactive	113 µM (active)	inactive		inactive	inactive		inactive		
c1coc(-c2nc3ccccc3[nH]2)c1	inactive	inactive	inactive	80 µM (active)	inactive		inactive	inactive		
C[C@H]1CCC[C@H](O)CCCCCc2cc(O)cc(O)c2C(=O)O1	inactive	inactive	inactive		inactive	34.9 µM (active)	inactive	inactive	54.9 µM (active)	-54.5%
O=[N+]([O-])c1cccc(O)c1	inactive	inactive	inactive		inactive	inactive	inactive	inactive		
COC(=O)COc1ccc(Cl)cc1Cl	inactive	inactive	inactive		inactive	inactive	inactive	inactive	inactive	8.64%
